PubChem BioAssay (NCATS)
Records with an inconclusive call do not appear. Where a call stands in place of a potency, no number is given. Active and inactive are the calls of the source. The call rests on the fitted dose curve; in most records, active means well fitted curve in the direction sought with a large enough effect; inconclusive means small, poorly fitted or top-dose-only effect, or another doubt; inactive means no such curve, though single readings can be large; an effect the other way counts as inactive or inconclusive.

Legend:
[1] = molecular target: Aldehyde dehydrogenase, mitochondrial (Homo sapiens) (UniProt P05091); assay: qHTS for Inhibitors of the Aldehyde Dehydrogenase Family (ALDH2) Primary screen (AID 2061308); further: nearly all actives have a fitted effect of over 55% in size
[2] = molecular target: Retinaldehyde dehydrogenase 3 (Homo sapiens) (UniProt P47895); assay: qHTS for Inhibitors of the Aldehyde Dehydrogenase Family (ALDH1A3) Primary screen (AID 2061315)

Row | SMILES | Potency [1] | Potency [2]
1 | O=C(NCCc1nc2ccccc2n1CCOc1ccccc1[N+](=O)[O-])C1CCCCC1 | inactive | inactive
2 | Cc1ccc(OCCn2c(CCNC(=O)c3c(F)cccc3F)nc3ccccc32)cc1 | inactive | inactive
3 | O=C(O)c1ccc2c(c1)C(=O)N([C@H](Cc1ccccc1)C(=O)O)C2=O | inactive | inactive
4 | O=[S+]([O-])(Nc1ccc(N2CCNCC2)cc1)c1ccc(NCc2cccc(Cl)c2O)cc1 | inactive | inactive
5 | Cc1nc(NCc2ccccc2)c2nc(-c3ccccc3)n(CCN3CCCCC3)c2n1 | inactive | inactive
6 | O=C(c1ccc(F)c(F)c1Nc1ccc(I)cc1F)N1CC(O)(C2CCCCN2)C1 (configuration not stated) | inactive | inactive
